Screening results: PubChem, National Center for Advancing Translational Sciences (NCATS)
Most compounds without a hit are left out; they make up all but 2.4% or so of the library.
D2 ag-1 = HTS Assay for Allosteric Agonists of the Human D2 Dopamine Receptor: Primary Screen for Agonists. D(2) dopamine receptor (Homo sapiens), P14416. HEK293 T-REx D2 cells, calcium flux agonist mode. activation, % at 2 µM. 0.53% of 340,000 active. AID 485358, 2010;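 active = activation over 3 SD above normal in the single-dose calcium agonist read, cut at about 30% in these data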
Target sequence (P14416 whole entry, looked up): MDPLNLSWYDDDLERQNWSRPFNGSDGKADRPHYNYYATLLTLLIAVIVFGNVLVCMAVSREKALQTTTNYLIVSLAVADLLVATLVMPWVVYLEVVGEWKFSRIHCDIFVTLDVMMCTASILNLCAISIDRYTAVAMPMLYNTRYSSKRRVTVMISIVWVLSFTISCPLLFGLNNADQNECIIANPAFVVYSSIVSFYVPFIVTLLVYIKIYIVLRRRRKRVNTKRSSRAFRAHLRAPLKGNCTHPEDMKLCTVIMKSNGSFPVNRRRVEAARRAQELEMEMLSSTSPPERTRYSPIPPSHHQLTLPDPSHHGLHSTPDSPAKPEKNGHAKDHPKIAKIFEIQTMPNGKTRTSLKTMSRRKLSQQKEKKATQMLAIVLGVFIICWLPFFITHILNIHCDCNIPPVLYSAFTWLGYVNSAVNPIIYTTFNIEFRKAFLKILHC
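HEK293 Trex D2 cells, tetracycline-induced, o/n 30 C 5% CO2; no-wash Ca dye, RT 30–90 min; 10-cycle baseline, 23 nl cpd added, kinetic Ca read 180 s; agonist hits = positive Ca response.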
D2 PAM-1 = HTS Assay for Positive Allosteric Modulators of the Human D2 Dopamine Receptor: Primary Screen for Potentiators. HEK293 T-REx D2, calcium flux, EC20 dopamine potentiation. 0.34% of 340,000 active. D(2) dopamine receptor (Homo sapiens), P14416. potentiation, % at 10 µM;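 active = potentiation over 3 SD above the plate norm, cut at about 30% in these data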
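Tetracycline-induced HEK293 T-REx cells force-coupled to calcium signalling expressed D2; compounds were pin-added after a 10 s baseline, read kinetically 180 s, then an EC20 dopamine challenge followed with a further 180 s calcium read.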
D2 ag-2 = Beta-Arrestin HTS for Positive Allosteric Modulators of the Human D2 Dopamine Receptor: Agonists | D(2) dopamine receptor (Homo sapiens), P14416 | DiscoveRx PathHunter D2 beta-arrestin, luminescence, 90 min; 100% = 57 uM dopamine signal | activation, % (test concentration not listed) | 0.084% of 360,000 active; in the data active = activation above about 40%
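DiscoveRx PathHunter D2 beta-arrestin cells (2,100/well) attached overnight, then compound-stimulated 90 min at 37 C in HBSS/10 mM HEPES/0.1% Tween-20 buffer; beta-galactosidase complementation read by luminescence after 1 h at ambient temperature. Dopamine 57 uM final (EC100) as control.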
D2 PAM-2 = Beta-Arrestin HTS for Positive Allosteric Modulators of the Human D2 Dopamine Receptor: Potentiators; DiscoveRx D2 beta-arrestin cells, luminescence, 90 min; 100% = 57 uM dopamine signal; D(2) dopamine receptor (Homo sapiens), P14416; 0.23% of 360,000 active; potentiation, % (no concentration beside the values); AID 624464, 2012; in the data active = potentiation above about 50%
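PathHunter beta-arrestin assay in DiscoveRx D2 cells. Compounds were added with an EC20 of dopamine (50 nM final) for 90 min at 37 deg C. Luminescence was read 1 h after detection reagent, with 57 uM dopamine as the EC100 control.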
D2 antagonist = HTS Assay for Allosteric Antagonists of the Human D2 Dopamine Receptor: Primary Screen for Antagonists. inhibition, % at 10 µM. AID 485344, 2010. HEK293 TREx D2 cells, calcium flux, dopamine EC80. D(2) dopamine receptor (Homo sapiens), P14416. 2% of 340,000 active; in the data active = inhibition above about 30%; inactive = below that, where a call was filed
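In this primary screen, negative modulation is detected by tracking calcium flux after an EC80 dopamine challenge in inducible HEK293 T-REx D2 cells preexposed to test compound for 180 s.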
Of the large screens only hits and unclear results are named; the others gave an inactive call; ! = repeats disagree.

Cc1cc(C(=O)N2CCN(S(=O)(=O)c3ccccc3F)CC2)c(C)o1	D2 PAM-1 47
CCC(C(=O)NCCCN(CC)CC)n1ncn2c(cc3occc32)c1=O (centres undefined)	none (no result: D2 ag-2, D2 PAM-2, D2 antagonist)
Cc1ccc(NC(=O)CN2C(=O)CC(c3ccco3)Sc3ccccc32)cc1Cl (centres undefined)	none (no result: D2 ag-2, D2 PAM-2, D2 antagonist)
CCOC(=O)C1=C(CS(=O)(=O)c2ccccc2)NC(=O)NC1c1ccccc1OCC (centres undefined)	D2 antagonist 36.1
CCN(CC)CCn1c(NCc2cccc(OC)c2)nc2ccccc21	D2 antagonist 44.4
Cc1cc2c(cc1[N+](=O)[O-])NC(CNC(C)C)CC2 (centres undefined)	D2 antagonist 65
Cc1c(-c2nsc(NC(=O)c3cccs3)n2)nnn1-c1ccc(Cl)cc1	none (no result: D2 ag-2, D2 PAM-2, D2 antagonist)
O=C1c2cccc3c(N4CCCCC4)ccc(c23)C(=O)N1c1cccc(O)c1	D2 ag-1 57
Cc1ccc(NC(=O)CCN2C(=O)c3ccccc3C2=O)c(C)c1	none (no result: D2 ag-1, D2 PAM-1, D2 antagonist)
CC(=O)c1cccc(OCC(=O)Nc2ccccc2N2CCOCC2)c1	none
COC(=O)CN1C(=O)COc2ccc(S(=O)(=O)N3CCOCC3)cc21	D2 antagonist 46
CC(=O)N1CCN(C(C)=O)C1c1ccccc1	none
COc1ccc(/C=C/C(=O)Nc2cc(C(F)(F)F)ccc2Cl)cc1	D2 antagonist 32
CN1/C(=C/C=N/NC(=O)c2ccc([N+](=O)[O-])cc2)C(C)(C)c2ccccc21	D2 antagonist 36.7
Cc1ccc(N(CC(=O)NCc2ccc(F)cc2)S(=O)(=O)c2cccs2)cc1	D2 antagonist 46
O=C(O)CN1C(=O)COc2cc(S(=O)(=O)N3CCCC3)ccc21	D2 antagonist 31
Cc1ccc2c(c1)C1CN(C)CCC1N2C(=O)c1ccccc1NS(=O)(=O)c1ccc(F)cc1 (centres undefined)	none
OC(COCc1cccs1)CN1CCN(c2cccc(C(F)(F)F)c2)CC1 (centres undefined)	D2 antagonist 50
CC1CC(C)(C)Nc2ccc(OC(=O)c3ccco3)cc21 (centres undefined)	D2 ag-2 inconclusive, D2 PAM-2 112
CC1(C)Oc2ccc3ccc(=O)oc3c2C(N2CCCCC2)C1O (centres undefined)	none
Cc1ccc(-n2cnc3cc(C(=O)NCc4ccc(F)cc4)ccc32)c(C)c1	none (no result: D2 ag-1, D2 ag-2, D2 PAM-2, D2 antagonist)
COc1cc(/C=N/N(C)C)ccc1OC(=O)c1cccs1	D2 PAM-1 42
Cc1cc(S(=O)(=O)N2CCN=C2c2ccccc2)c(Cl)cc1Cl	D2 ag-1 30.3
COc1ccc(CCN(Cc2cc3cccc(C)c3[nH]c2=O)C(=O)NC2CCCCC2)cc1OC	D2 antagonist 31.3
O=C(COC(=O)c1c(F)cccc1F)Nc1ccc2[nH]c(=O)[nH]c2c1	D2 antagonist 64.7
Cc1ccc(S(=O)(=O)N(C)Cc2ccccc2)cc1C(=O)N1CCCCC1	none
CCOC(=O)N1CCC(NC(=O)c2ccc(Cl)cc2)CC1	none
CC(C)CN1CCN(Cc2c[nH]c3ccccc23)CC1CCO (centres undefined)	none
COc1ccc(OCC(=O)Nc2ccc3c(c2)nc(CN2CCCC2)n3C)cc1	D2 antagonist 45
Cc1ccc(CNC(=O)c2ccc(Nc3nc4ccccc4n4nnnc34)cc2)cc1	none (no result: D2 ag-2, D2 PAM-2, D2 antagonist)
O=C(c1cc(-c2ccc(F)cc2)on1)N1CCCCCC1	D2 PAM-1 34
CCOC(=O)C1CCN(c2cc3c(cc2NC(=O)c2ccc(Cl)cc2)n(C)c(=O)n3C)CC1	none (no result: D2 ag-2, D2 PAM-2, D2 antagonist)
O=C(CCN1CCCCCC1)Nc1cccc(F)c1	none
O=C(OCCN1C(=O)c2cccc3c(N4CCOCC4)ccc(c23)C1=O)c1cccc(Cl)c1	D2 ag-1 74.4, D2 antagonist 34.6
Cc1nn(-c2ccccc2)c2c1C1(C(=O)N(C(C)C)c3ccccc31)C(C#N)=C(N)O2 (centres undefined)	D2 PAM-2 60.3
O=C(/C=C/c1cccc(C(F)(F)F)c1)Nc1cccc(C(F)(F)F)c1	none
COc1ccc(C(=O)N2CCN(S(=O)(=O)c3ccc(Cl)cc3)CC2)cc1OC	none
Cc1ccc(CNc2nc3cc(-c4ccccc4)sc3c(=O)n2C)c(C)c1	D2 ag-2 53 (no result: D2 ag-1, D2 PAM-1, D2 antagonist)
